{
  "source": "PubChem BioAssay AID720511",
  "about": "(Broad Institute, 2013)",
  "note": "The whole screen tested about 350,000 compounds, of which about 1,300 (0.37%) were called active. Many of the other results were omitted from the sample, so actives are more common in it than they were. A number with no mark means an inactive call.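 The calls were made as follows: active = mean added fluorescence quench of at least 8% versus neutral control, with both replicates also reaching 8%; inconclusive = only one of the mean or replicate conditions met; inactive = mean below 8% and not both replicates reaching 8%.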",
  "data": [
    {"test": "F508del CFTR correction, initial screen, CFBE line, single point (AID 720511);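 also: cells transiently co-express mutant CFTR-F508del with the halide-sensitive YFP; corrector assay measuring rescue of mutant channel to the surface after 24 h compound exposure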", "conditions": "CFBE cells, YFP halide quenching, at 7.58 µM, active compounds read high, % fluorescence drop versus neutral controls, stimulated with forskolin plus potentiator P3", "values": [
      {"smiles": "Cc1cc2oc(=O)cc(-c3ccccc3)c2c(C)c1-c1ccc(OC(F)(F)F)cc1", "activity (quench increase)": "1.07%"},
      {"smiles": "Cc1ccc(S(=O)(=O)N[C@H]2CC[C@@H](CC(=O)N3CCc4ccccc4C3)O[C@H]2CO)cc1", "activity (quench increase)": "-3.27%"},
      {"smiles": "Cn1c(Nc2cccc(Cl)c2)nc2ccccc21", "activity (quench increase)": "0.14%"},
      {"smiles": "COc1ccc(CNS(=O)(=O)c2ccc(-c3cnc(C4CC4)o3)cc2)cc1", "activity (quench increase)": "-1.13%"},
      {"smiles": "COc1ccc(NC(=O)C2Cc3c(-c4ccc(Cl)cc4)ccnc3O2)cc1", "note": "(stereo unspecified)", "activity (quench increase)": "-2.37%"},
      {"smiles": "Clc1ccc(Nc2ccc3ccccc3n2)cc1", "activity (quench increase)": "9.55% (active)"},
      {"smiles": "CN(C)CCNC(=O)c1ccc(Cl)c2cc3ccccc3nc12", "activity (quench increase)": "12.3% (active)"},
      {"smiles": "CN1C(=O)c2cc(NC(=O)c3ccccc3)ccc2OC[C@@H]2O[C@H](CC(=O)NCC3CC3)CC[C@@H]21", "activity (quench increase)": "-1.16%"},
      {"smiles": "NS(=O)(=O)c1ccc(NC(=S)Nc2ccc(Br)c(Cl)c2)cc1", "activity (quench increase)": "1.17%"},
      {"smiles": "Cc1ccc(S(=O)(=O)Nc2ccc3c(c2)C(=O)N([C@@H](C)CO)C[C@@H](C)[C@H](CN(C)Cc2ccc(C(=O)O)cc2)O3)cc1", "activity (quench increase)": "5.34%"},
      {"smiles": "Cc1ccc(S(=O)(=O)N(C)C[C@H]2OCCCC[C@@H](C)Oc3ccc(NC(=O)NC4CCCCC4)cc3C(=O)N([C@H](C)CO)C[C@@H]2C)cc1", "activity (quench increase)": "0.861%"},
      {"smiles": "O=S(=O)(NCc1ccc(Cl)cc1Cl)c1cccs1", "activity (quench increase)": "0.403%"},
      {"smiles": "CC1CCCCN1CCCNc1ccc(C(CC(N)=O)NC(=O)c2ccccc2)cc1[N+](=O)[O-]", "note": "(stereo unspecified)", "activity (quench increase)": "-1.78%"},
      {"smiles": "COc1cccc(NC(=O)COc2cc(C)cc3oc(=O)cc(C)c23)c1", "activity (quench increase)": "2.8%"},
      {"smiles": "CCOc1ccc(NC(=O)c2ccc(NC(=O)COC(=O)c3ccc(NC(=O)CC#N)cc3)cc2)cc1", "activity (quench increase)": "-1.21%"},
      {"smiles": "C[C@@H]1CN([C@@H](C)CO)C(=O)c2cc(NS(C)(=O)=O)ccc2O[C@@H]1CN(C)C(=O)Nc1ccc(F)cc1", "activity (quench increase)": "-3.43%"},
      {"smiles": "O=C1c2ccccc2C(=O)N1CCC#Cc1ccc2cc(C3(O)CCCCC3)oc(=O)c2c1", "activity (quench increase)": "4.94%"},
      {"smiles": "COc1ccc(S(=O)(=O)N(C)C[C@H]2Oc3ccc(NS(=O)(=O)c4ccc(C)cc4)cc3CC(=O)N([C@@H](C)CO)C[C@@H]2C)cc1", "activity (quench increase)": "-1.33%"},
      {"smiles": "C=CCNc1nc(Nc2ccc(Cl)cc2)nc(OC)n1", "activity (quench increase)": "1.27%"},
      {"smiles": "O=C(C1CC1)N1CC(=O)N2[C@H](CO)[C@@H](c3ccc(-c4ccccc4F)cc3)[C@@H]2C1", "activity (quench increase)": "11.5% (active)"},
      {"smiles": "CC(=O)N(C)C[C@H]1Oc2ncc(-c3cccc(F)c3)cc2C(=O)N([C@@H](C)CO)C[C@H]1C", "activity (quench increase)": "-3.71%"},
      {"smiles": "COc1ccc2c(C)c(CCC(=O)NC3CC3)c(=O)oc2c1C", "activity (quench increase)": "2.05%"},
      {"smiles": "NS(=O)(=O)c1ccc(CNC(=O)c2cnccn2)cc1", "activity (quench increase)": "3.51%"},
      {"smiles": "C[C@H](CO)N1C[C@H](C)[C@@H](CN(C)C(=O)C2CC2)Oc2ncc(-c3cccc(C#N)c3)cc2C1=O", "activity (quench increase)": "0.111%"},
      {"smiles": "COc1ccc(-c2cc(C(=O)N/N=C/c3cccnc3)c3ccccc3n2)c(OC)c1", "activity (quench increase)": "-13%"},
      {"smiles": "NS(=O)(=O)c1cc(Cl)c(Cl)c(S(N)(=O)=O)c1", "activity (quench increase)": "9.04% (active)"},
      {"smiles": "COc1ccccc1-c1cc2nc(NCc3cccc(Cl)c3)ccn2n1", "activity (quench increase)": "0.85%"},
      {"smiles": "CN1C(=O)c2cc(NC(=O)Nc3ccccc3Cl)ccc2OC[C@H]2O[C@@H](CC(=O)O)CC[C@H]21", "activity (quench increase)": "2.42%"},
      {"smiles": "COc1ccc(NC(=O)N(C)C[C@H]2OCCCC[C@@H](C)Oc3ccc(NS(=O)(=O)c4ccc(F)cc4)cc3C(=O)N([C@H](C)CO)C[C@H]2C)cc1", "activity (quench increase)": "3.43%"},
      {"smiles": "C[C@@H]1CN([C@H](C)CO)C(=O)c2cccc(NC(=O)Nc3cccc4ccccc34)c2O[C@@H]1CN(C)C(=O)Nc1ccc(F)cc1", "activity (quench increase)": "1.61%"},
      {"smiles": "CC1(C(=O)NCc2ccco2)Cc2c(-c3ccc4c(c3)OCO4)ccnc2O1", "note": "(stereo unspecified)", "activity (quench increase)": "8.09% (active)"},
      {"smiles": "CO[C@H]1CN(C)C(=O)c2cc(NC(C)=O)ccc2OC[C@H](C)N(C(=O)C2CC2)C[C@H]1C", "activity (quench increase)": "4.09%"},
      {"smiles": "C[C@@H]1CN([C@@H](C)CO)S(=O)(=O)c2ccc(C#CCN(C)C)cc2O[C@@H]1CN(C)C(=O)CC1CC1", "activity (quench increase)": "0.474%"},
      {"smiles": "C[C@@H]1CN([C@H](C)CO)C(=O)Cc2cc(NC(=O)Nc3ccccc3)ccc2O[C@@H]1CN(C)Cc1ccc(C(F)(F)F)cc1", "activity (quench increase)": "0.116%"},
      {"smiles": "CC(=O)Nc1ccc(S(=O)(=O)N(C)c2nc3ccccc3nc2Cl)cc1", "activity (quench increase)": "2.1%"},
      {"smiles": "Cc1ccc(CN(C)CC(=O)Nc2cccc([N+](=O)[O-])c2)o1", "activity (quench increase)": "10.1% (active)"},
      {"smiles": "O=S(=O)(NC1CC1)c1ccc(Cl)cc1", "activity (quench increase)": "0.433%"},
      {"smiles": "CCOC(=O)Cc1ncccc1C(=O)Nc1ccc(OC(F)(F)F)cc1", "activity (quench increase)": "-3.45%"},
      {"smiles": "C#Cc1cc(N2CCN(C(=O)c3ccoc3)CC2)n2nc(-c3cccc(Cl)c3)cc2n1", "activity (quench increase)": "8.96% (active)"},
      {"smiles": "COc1ccc(C#Cc2ccc3c(c2)[C@]2(C(=O)N3)[C@H](C(=O)N3CCc4cc(OC)c(OC)cc4C3)[C@H]3C(=O)O[C@H](c4ccccc4)[C@H](c4ccccc4)N3[C@@H]2c2ccc(O)cc2)cc1", "activity (quench increase)": "-2.79%"},
      {"smiles": "O=C(c1ccccc1)N1CCN(c2cc(-c3ccccc3)nc3cc(-c4cccc(Cl)c4)nn23)CC1", "activity (quench increase)": "-2.01%"},
      {"smiles": "C[C@@H]1CN([C@H](C)CO)C(=O)Cc2cc(NC(=O)Nc3ccccc3)ccc2O[C@H]1CN(C)Cc1ccc(Cl)c(Cl)c1", "activity (quench increase)": "-0.242%"},
      {"smiles": "COc1ccc(NC(=O)C2(C)Cc3c(-c4ccc(C(N)=O)cc4)ccnc3O2)cc1", "note": "(stereo unspecified)", "activity (quench increase)": "-0.667%"},
      {"smiles": "C/C=C/c1ccc2c(c1)O[C@H](CN(C)C(=O)Nc1ccccc1)[C@H](C)CN([C@@H](C)CO)S2(=O)=O", "activity (quench increase)": "-0.894%"},
      {"smiles": "COc1ccc(-c2c(C)cc3oc(=O)cc(-c4ccccc4)c3c2C)cc1C=O", "activity (quench increase)": "0.386%"},
      {"smiles": "C[C@@H](O)C#Cc1ccc([C@@H]2[C@H]3CN(S(=O)(=O)c4ccccc4)CCCCN3[C@H]2CO)cc1", "activity (quench increase)": "1.07%"},
      {"smiles": "O=C1CN(S(=O)(=O)Cc2ccccc2)C[C@@H]2[C@@H](c3ccc(C#Cc4ccccc4)cc3)[C@@H](CO)N12", "activity (quench increase)": "7.93%"},
      {"smiles": "C[C@H]1CCCCO[C@H](CN(C)Cc2ccccc2)[C@@H](C)CN([C@@H](C)CO)C(=O)c2cc(NC(=O)c3ccccc3)ccc2O1", "activity (quench increase)": "-0.952%"},
      {"smiles": "Cc1cccc(N(C)C(=O)c2cc3c(=O)[nH]c4ccc(C)cc4c3s2)c1", "activity (quench increase)": "15.5% (active)"},
      {"smiles": "O=C(C[C@H]1C[C@@H]2c3cc(NC(=O)CC4CC4)ccc3O[C@@H]2[C@H](CO)O1)NCc1ccccn1", "activity (quench increase)": "-1.26%"},
      {"smiles": "Cc1ccccc1-c1ccc([C@H]2[C@H]3CN(S(=O)(=O)c4ccc(F)cc4)CCCCN3[C@H]2CO)cc1", "activity (quench increase)": "-0.288%"},
      {"smiles": "COCC(=O)N1CC[C@H]2[C@H](CO)Nc3ccc(-c4ccc(C(=O)N(C)C)cc4)cc3[C@H]21", "activity (quench increase)": "-0.359%"},
      {"smiles": "COc1ccc(CNS(=O)(=O)c2cc(-c3cc(C)no3)ccc2C(C)C)cc1", "activity (quench increase)": "10.7% (active)"},
      {"smiles": "CO[C@@H]1CC[C@@H]2CCOc3c(C#N)cccc3C(=O)N(C)C[C@H](C)C(=O)N(C)C[C@H]1O2", "activity (quench increase)": "1.86%"},
      {"smiles": "C/C=C/c1ccc([C@H]2[C@@H](CNC(C)C)N(c3nc(CC)cs3)[C@H]2CO)cc1", "activity (quench increase)": "2.62%"},
      {"smiles": "O=C1CN(S(=O)(=O)Cc2ccccc2)C[C@@H]2[C@@H](c3ccc(C#Cc4cccc(F)c4)cc3)[C@@H](CO)N12", "activity (quench increase)": "9.07% (active)"}
    ]}
  ]
}
